# Results published in PubChem BioAssay (Tox21).
# Inconclusive results are not listed. Where a call stands in place of a potency, no number is given. Activity calls are given as the source filed them. Calls come from the whole dose curve; as a rule, active = well fitted curve in the direction sought with a large enough effect in the repeat runs; inconclusive = weak or mixed curves; inactive = no such curve, though single readings can be large; an effect the other way counts as inactive or inconclusive.
# Tested on: not listed separately
# Assay: qHTS assay to identify aromatase inhibitors - cell viability counter screen (AID 743084);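 note: cells stimulated with testosterone during compound exposure; nearly all actives have a fitted effect of over 55% in size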
# Conditions: MCF-7 aro ERE viability, CellTiter-Fluor, 24 h; series mostly up to 70.3 µM
# Potency is the fitted concentration of half-maximal effect.
row,Structure (SMILES),Potency
1,N[C@H](C(=O)O)[C@@H]1CC(Cl)=NO1,inactive
2,O=C(O)C[C@H](O)C[C@H](O)/C=C/c1c(C2CC2)nc2ccccc2c1-c1ccc(F)cc1,inactive
3,CCCC(CCC)C(=O)OC1C[C@H]2CC[C@@H](C1)[N+]2(C)C (some centres undefined),inactive
4,c1ccc(-c2ccc(C(c3ccccc3)n3ccnc3)cc2)cc1 (centres undefined),inactive
5,Nc1nc(NC2CC2)c2ncn([C@@H]3C=C[C@@H](CO)C3)c2n1,inactive
6,CC1CCCC(C)N1NC(=O)c1ccc(Cl)c(S(N)(=O)=O)c1 (centres undefined),inactive
7,CO/N=C(\C(=O)N[C@@H]1C(=O)N2C(C(=O)O)=C(CSc3nc(C)c(CC(=O)O)s3)CS[C@H]12)c1csc(N)n1,inactive
8,Cc1ncc(C[n+]2csc(CCOP(=O)(O)O)c2C)c(N)n1,inactive
9,CCN1\C(=C/C=C/C=C/c2sc3ccccc3[n+]2CC)Sc2ccccc21,11.9 µM (active)
10,O=C(O)c1cc(O)c2c(c1)[C@H]([C@H]1c3cc(C(=O)O)cc(O)c3C(=O)c3c(O[C@@H]4O[C@H](CO)[C@@H](O)[C@H](O)[C@H]4O)cccc31)c1cccc(O[C@@H]3O[C@H](CO)[C@@H](O)[C@H](O)[C@H]3O)c1C2=O,inactive
11,CNC(=O)C[C@@H](N)C(=O)N[C@@H](C(=O)N[C@@H]1C(=O)N2[C@@H]1SC(C)(C)[C@@H]2C(=O)O)c1ccc(O)cc1,inactive
12,CC12CCC(C1)C(C)(C)C2=O (centres undefined),inactive
13,N[C@H](CO)C(=O)O,inactive
14,C=CC(N)CCC(=O)O (centres undefined),inactive
15,CCC(=O)OC(OP(=O)(CCCCc1ccccc1)CC(=O)N1C[C@H](C2CCCCC2)C[C@H]1C(=O)O)C(C)C (some centres undefined),inactive
16,C/C(=C(/CCO)SSCC1CCCO1)N(C=O)Cc1cnc(C)nc1N (centres undefined),inactive
17,CNC(=O)OCc1cccc(COC(=O)NC)n1,inactive
18,Cc1cc(=O)c(C(=O)N[C@@H](C(=O)N[C@@H]2C(=O)N3C(C(=O)O)=C(CSc4nnnn4C)CS[C@H]23)c2ccc(O)cc2)c[nH]1,inactive
19,CCN(CC)CCn1c(=O)c(Cc2ccc(OC)cc2)nc2ccccc21,inactive

row,Structure (SMILES),Potency
1,COc1ccc(/C=C/C(=O)O)cc1,inactive
2,CN(C)CCc1c[nH]c2ccc(Cn3cncn3)cc12,inactive
3,O=C(O)c1ccc(NC2OC[C@@H](O)[C@H](O)[C@H]2O)cc1 (some centres undefined),inactive
4,C[N+]1(CCCCC[N+]2(C)CCCC2)CCCC1,inactive
5,O=C1CCC(c2ccccc2)(C2CCN(Cc3ccccc3)CC2)C(=O)N1 (centres undefined),inactive
6,CC[C@H](C)C(=O)O[C@H]1CCC=C2C=C[C@H](C)[C@H](CC[C@@H]3C[C@@H](O)CC(=O)O3)[C@H]21,inactive
7,O=C1CC[C@@H](C(=O)N[C@H]2C[C@@H]2c2ccccc2)N1,inactive
8,O=C(O)Cc1nn(Cc2ccc(Br)cc2F)c(=O)c2ccccc12,inactive
9,COc1c(O)cc2c(c1O)[C@@H]1O[C@H](CO)[C@@H](O)[C@H](O)[C@H]1OC2=O,inactive
10,CCCCCCCCCCCCCCCC(=O)OC[C@H](COP(=O)([O-])OCC[N+](C)(C)C)OC(=O)CCCCCCCCCCCCCCC,inactive
11,CN1C(=O)C[C@@H](C(=O)N[C@@H](Cc2cnc[nH]2)C(=O)N2CCC[C@H]2C(N)=O)NC1=O,inactive
12,CCN(CC)CCNC(=O)c1ccc(NS(C)(=O)=O)cc1,inactive
13,FC(F)(F)C(F)(F)C(F)(F)C(F)(F)C(F)(F)F,inactive
14,Cc1c(O)c(=O)ccn1C,inactive
15,COC1[C@@H](O[C@@H]2O[C@H](C)[C@@H](O[C@H]3C[C@@](C)(O)[C@H](OC(=O)CC(C)C)[C@H](C)O3)[C@H](N(C)C)[C@H]2O)[C@@H](CC=O)C[C@@H](C)[C@@H](O)/C=C/C=C/C[C@@H](C)OC(=O)C[C@H]1OC(C)=O (some centres undefined),inactive
16,C=C(Nc1ccc(OCC)cc1)Nc1ccc(OCC)cc1,inactive
17,NCC(O)CC(=O)O (centres undefined),inactive
18,COc1ccc([C@@H]2CC(=O)c3c(O)cc(O[C@@H]4O[C@H](CO[C@@H]5O[C@@H](C)[C@H](O)[C@@H](O)[C@H]5O)[C@@H](O)[C@H](O)[C@H]4O)cc3O2)cc1O,inactive

# Target: Aryl hydrocarbon receptor (Homo sapiens) (UniProt P35869)
# Sequence (P35869 whole entry, looked up): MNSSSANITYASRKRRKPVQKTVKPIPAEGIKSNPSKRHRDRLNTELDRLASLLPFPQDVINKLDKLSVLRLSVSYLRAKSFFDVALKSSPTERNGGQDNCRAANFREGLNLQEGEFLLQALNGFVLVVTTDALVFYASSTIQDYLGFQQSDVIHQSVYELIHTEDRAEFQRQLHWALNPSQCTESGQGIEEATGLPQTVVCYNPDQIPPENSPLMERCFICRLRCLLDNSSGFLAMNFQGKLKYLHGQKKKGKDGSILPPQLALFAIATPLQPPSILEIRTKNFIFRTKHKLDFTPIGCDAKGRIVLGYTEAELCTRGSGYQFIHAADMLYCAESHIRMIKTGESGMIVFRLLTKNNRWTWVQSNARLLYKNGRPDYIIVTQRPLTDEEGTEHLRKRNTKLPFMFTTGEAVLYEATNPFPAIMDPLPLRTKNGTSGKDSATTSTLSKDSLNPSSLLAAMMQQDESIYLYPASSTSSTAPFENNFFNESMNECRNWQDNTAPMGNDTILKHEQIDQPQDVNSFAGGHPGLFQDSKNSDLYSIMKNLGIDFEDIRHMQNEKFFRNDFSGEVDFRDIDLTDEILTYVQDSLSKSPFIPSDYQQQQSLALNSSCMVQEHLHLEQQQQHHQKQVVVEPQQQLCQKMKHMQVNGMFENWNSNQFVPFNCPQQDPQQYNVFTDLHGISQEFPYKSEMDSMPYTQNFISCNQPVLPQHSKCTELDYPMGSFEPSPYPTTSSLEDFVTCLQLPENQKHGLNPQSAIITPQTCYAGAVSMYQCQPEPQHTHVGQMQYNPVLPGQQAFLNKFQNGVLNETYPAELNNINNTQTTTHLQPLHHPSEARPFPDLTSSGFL
# Assay: qHTS assay to identify small molecule that activate the aryl hydrocarbon receptor (AhR) signaling pathway (AID 743085); note: nearly all actives have a fitted effect of over 15% in size
# Conditions: HepG2 AhR-luc (HG2L7.5c1), luciferase, 24 h; series mostly up to 70.3 µM
# Procedure, shortened: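 Compounds were tested in HepG2 hepatocellular carcinoma cells harbouring a stably integrated luciferase gene under control of 20 DREs. Increased reporter signal after 24 h treatment at 37C was taken as AhR activation.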
row,Structure (SMILES),Potency
1,N[C@H](C(=O)O)[C@@H]1CC(Cl)=NO1,inactive
2,O=C(O)C[C@H](O)C[C@H](O)/C=C/c1c(C2CC2)nc2ccccc2c1-c1ccc(F)cc1,inactive
3,CCCC(CCC)C(=O)OC1C[C@H]2CC[C@@H](C1)[N+]2(C)C (some centres undefined),inactive
4,c1ccc(-c2ccc(C(c3ccccc3)n3ccnc3)cc2)cc1 (centres undefined),1.06 µM (active)
5,Nc1nc(NC2CC2)c2ncn([C@@H]3C=C[C@@H](CO)C3)c2n1,8.41 µM (active)
6,CC1CCCC(C)N1NC(=O)c1ccc(Cl)c(S(N)(=O)=O)c1 (centres undefined),inactive
7,CO/N=C(\C(=O)N[C@@H]1C(=O)N2C(C(=O)O)=C(CSc3nc(C)c(CC(=O)O)s3)CS[C@H]12)c1csc(N)n1,inactive
8,Cc1ncc(C[n+]2csc(CCOP(=O)(O)O)c2C)c(N)n1,inactive
9,CCN1\C(=C/C=C/C=C/c2sc3ccccc3[n+]2CC)Sc2ccccc21,inactive
10,O=C(O)c1cc(O)c2c(c1)[C@H]([C@H]1c3cc(C(=O)O)cc(O)c3C(=O)c3c(O[C@@H]4O[C@H](CO)[C@@H](O)[C@H](O)[C@H]4O)cccc31)c1cccc(O[C@@H]3O[C@H](CO)[C@@H](O)[C@H](O)[C@H]3O)c1C2=O,inactive
11,CNC(=O)C[C@@H](N)C(=O)N[C@@H](C(=O)N[C@@H]1C(=O)N2[C@@H]1SC(C)(C)[C@@H]2C(=O)O)c1ccc(O)cc1,inactive
12,CC12CCC(C1)C(C)(C)C2=O (centres undefined),inactive
13,N[C@H](CO)C(=O)O,inactive
14,C=CC(N)CCC(=O)O (centres undefined),inactive
15,CCC(=O)OC(OP(=O)(CCCCc1ccccc1)CC(=O)N1C[C@H](C2CCCCC2)C[C@H]1C(=O)O)C(C)C (some centres undefined),inactive
16,C/C(=C(/CCO)SSCC1CCCO1)N(C=O)Cc1cnc(C)nc1N (centres undefined),inactive
17,CNC(=O)OCc1cccc(COC(=O)NC)n1,inactive
18,Cc1cc(=O)c(C(=O)N[C@@H](C(=O)N[C@@H]2C(=O)N3C(C(=O)O)=C(CSc4nnnn4C)CS[C@H]23)c2ccc(O)cc2)c[nH]1,inactive
19,CCN(CC)CCn1c(=O)c(Cc2ccc(OC)cc2)nc2ccccc21,inactive

row,Structure (SMILES),Potency
1,COc1ccc(/C=C/C(=O)O)cc1,inactive
2,CN(C)CCc1c[nH]c2ccc(Cn3cncn3)cc12,inactive
3,O=C(O)c1ccc(NC2OC[C@@H](O)[C@H](O)[C@H]2O)cc1 (some centres undefined),inactive
4,C[N+]1(CCCCC[N+]2(C)CCCC2)CCCC1,inactive
5,O=C1CCC(c2ccccc2)(C2CCN(Cc3ccccc3)CC2)C(=O)N1 (centres undefined),inactive
6,CC[C@H](C)C(=O)O[C@H]1CCC=C2C=C[C@H](C)[C@H](CC[C@@H]3C[C@@H](O)CC(=O)O3)[C@H]21,inactive
7,O=C1CC[C@@H](C(=O)N[C@H]2C[C@@H]2c2ccccc2)N1,inactive
8,O=C(O)Cc1nn(Cc2ccc(Br)cc2F)c(=O)c2ccccc12,inactive
9,COc1c(O)cc2c(c1O)[C@@H]1O[C@H](CO)[C@@H](O)[C@H](O)[C@H]1OC2=O,inactive
10,CCCCCCCCCCCCCCCC(=O)OC[C@H](COP(=O)([O-])OCC[N+](C)(C)C)OC(=O)CCCCCCCCCCCCCCC,inactive
11,CN1C(=O)C[C@@H](C(=O)N[C@@H](Cc2cnc[nH]2)C(=O)N2CCC[C@H]2C(N)=O)NC1=O,inactive
12,CCN(CC)CCNC(=O)c1ccc(NS(C)(=O)=O)cc1,inactive
13,FC(F)(F)C(F)(F)C(F)(F)C(F)(F)C(F)(F)F,inactive
14,Cc1c(O)c(=O)ccn1C,inactive
15,COC1[C@@H](O[C@@H]2O[C@H](C)[C@@H](O[C@H]3C[C@@](C)(O)[C@H](OC(=O)CC(C)C)[C@H](C)O3)[C@H](N(C)C)[C@H]2O)[C@@H](CC=O)C[C@@H](C)[C@@H](O)/C=C/C=C/C[C@@H](C)OC(=O)C[C@H]1OC(C)=O (some centres undefined),inactive
16,C=C(Nc1ccc(OCC)cc1)Nc1ccc(OCC)cc1,inactive
17,NCC(O)CC(=O)O (centres undefined),inactive
18,COc1ccc([C@@H]2CC(=O)c3c(O)cc(O[C@@H]4O[C@H](CO[C@@H]5O[C@@H](C)[C@H](O)[C@@H](O)[C@H]5O)[C@@H](O)[C@H](O)[C@H]4O)cc3O2)cc1O,inactive
